The full data set covers some 7,900 targets. This sample favours those with a hit. About 0.6% of all pairs of compound and target were hits.

Chain of UniProt Q9HAD4 (Q9HAD4 whole entry, looked up): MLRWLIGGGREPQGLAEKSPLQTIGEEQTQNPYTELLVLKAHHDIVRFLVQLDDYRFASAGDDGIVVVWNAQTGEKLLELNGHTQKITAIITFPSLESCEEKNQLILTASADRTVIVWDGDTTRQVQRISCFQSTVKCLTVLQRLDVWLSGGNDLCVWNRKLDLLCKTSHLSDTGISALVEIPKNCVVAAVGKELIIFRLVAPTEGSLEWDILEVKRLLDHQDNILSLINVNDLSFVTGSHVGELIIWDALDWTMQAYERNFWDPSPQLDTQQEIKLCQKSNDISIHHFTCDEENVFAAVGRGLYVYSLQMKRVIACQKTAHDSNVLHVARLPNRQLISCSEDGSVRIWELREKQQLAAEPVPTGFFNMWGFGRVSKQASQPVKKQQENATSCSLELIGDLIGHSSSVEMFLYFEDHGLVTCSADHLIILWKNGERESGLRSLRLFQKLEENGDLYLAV
Chain of UniProt Q9BTX3 (Q9BTX3 whole entry, looked up): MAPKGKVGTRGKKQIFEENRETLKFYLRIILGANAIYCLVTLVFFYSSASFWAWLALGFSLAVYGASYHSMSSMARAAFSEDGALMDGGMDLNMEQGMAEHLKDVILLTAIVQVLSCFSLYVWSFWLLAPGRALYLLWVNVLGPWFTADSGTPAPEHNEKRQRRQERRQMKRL
Chain of UniProt Q9BV38 (Q9BV38 whole entry, looked up): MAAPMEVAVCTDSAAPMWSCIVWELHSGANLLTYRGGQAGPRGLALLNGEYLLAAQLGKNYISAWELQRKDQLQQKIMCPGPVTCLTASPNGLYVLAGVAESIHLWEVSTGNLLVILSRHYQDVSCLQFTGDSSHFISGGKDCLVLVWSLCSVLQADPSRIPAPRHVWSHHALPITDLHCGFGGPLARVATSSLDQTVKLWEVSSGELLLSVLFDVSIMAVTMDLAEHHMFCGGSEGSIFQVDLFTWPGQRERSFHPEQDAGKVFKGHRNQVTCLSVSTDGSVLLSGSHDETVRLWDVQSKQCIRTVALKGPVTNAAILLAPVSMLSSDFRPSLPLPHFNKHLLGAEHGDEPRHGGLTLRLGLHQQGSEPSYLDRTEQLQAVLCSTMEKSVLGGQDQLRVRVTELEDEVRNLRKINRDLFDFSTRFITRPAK
Chain of WASHC2C, A0A096LPC5 (A0A096LPC5 whole entry, looked up): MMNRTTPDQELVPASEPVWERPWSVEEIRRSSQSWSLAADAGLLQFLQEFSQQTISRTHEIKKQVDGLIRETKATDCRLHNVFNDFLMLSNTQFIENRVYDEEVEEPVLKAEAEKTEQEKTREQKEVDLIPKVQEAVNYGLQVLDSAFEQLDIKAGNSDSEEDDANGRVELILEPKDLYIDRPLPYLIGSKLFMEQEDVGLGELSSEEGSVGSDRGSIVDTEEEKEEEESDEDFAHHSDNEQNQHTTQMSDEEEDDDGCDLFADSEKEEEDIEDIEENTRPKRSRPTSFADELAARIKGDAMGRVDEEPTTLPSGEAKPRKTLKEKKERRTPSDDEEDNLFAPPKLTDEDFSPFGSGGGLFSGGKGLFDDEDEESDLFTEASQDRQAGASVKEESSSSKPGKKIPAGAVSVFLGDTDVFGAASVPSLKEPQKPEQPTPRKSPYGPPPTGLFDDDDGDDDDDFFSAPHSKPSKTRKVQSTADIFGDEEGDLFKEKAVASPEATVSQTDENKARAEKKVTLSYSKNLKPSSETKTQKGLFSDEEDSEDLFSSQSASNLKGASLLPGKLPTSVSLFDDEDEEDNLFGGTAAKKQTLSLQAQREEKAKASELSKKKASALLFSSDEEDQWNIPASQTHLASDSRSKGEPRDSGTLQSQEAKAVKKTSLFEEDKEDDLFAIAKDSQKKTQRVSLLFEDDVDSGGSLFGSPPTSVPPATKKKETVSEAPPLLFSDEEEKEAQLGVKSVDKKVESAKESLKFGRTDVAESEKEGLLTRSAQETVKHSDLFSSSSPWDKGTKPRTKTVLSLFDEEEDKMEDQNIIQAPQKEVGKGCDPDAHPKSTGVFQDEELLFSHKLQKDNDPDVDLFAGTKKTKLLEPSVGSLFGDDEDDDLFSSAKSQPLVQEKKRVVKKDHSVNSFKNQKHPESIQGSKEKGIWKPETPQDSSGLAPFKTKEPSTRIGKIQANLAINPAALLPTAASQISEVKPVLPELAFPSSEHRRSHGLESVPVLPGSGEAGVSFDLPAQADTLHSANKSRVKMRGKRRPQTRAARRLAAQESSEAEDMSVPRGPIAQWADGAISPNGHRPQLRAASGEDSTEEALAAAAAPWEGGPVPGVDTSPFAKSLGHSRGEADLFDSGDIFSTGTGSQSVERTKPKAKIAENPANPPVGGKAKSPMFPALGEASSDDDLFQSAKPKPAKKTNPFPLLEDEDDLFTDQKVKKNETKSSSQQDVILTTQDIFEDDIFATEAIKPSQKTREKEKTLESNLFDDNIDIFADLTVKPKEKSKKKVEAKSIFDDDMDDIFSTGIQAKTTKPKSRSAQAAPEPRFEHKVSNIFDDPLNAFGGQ
Chain of UniProt Q86XT9 (Q86XT9 whole entry, looked up): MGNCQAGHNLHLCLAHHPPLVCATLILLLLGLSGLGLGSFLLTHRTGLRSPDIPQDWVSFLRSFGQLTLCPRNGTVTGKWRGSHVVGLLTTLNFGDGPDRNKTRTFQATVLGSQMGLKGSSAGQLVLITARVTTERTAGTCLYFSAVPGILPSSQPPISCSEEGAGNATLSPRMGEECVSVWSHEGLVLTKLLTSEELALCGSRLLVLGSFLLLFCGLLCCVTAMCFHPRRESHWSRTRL
Chain of UniProt Q8N1B4 (Q8N1B4 whole entry, looked up): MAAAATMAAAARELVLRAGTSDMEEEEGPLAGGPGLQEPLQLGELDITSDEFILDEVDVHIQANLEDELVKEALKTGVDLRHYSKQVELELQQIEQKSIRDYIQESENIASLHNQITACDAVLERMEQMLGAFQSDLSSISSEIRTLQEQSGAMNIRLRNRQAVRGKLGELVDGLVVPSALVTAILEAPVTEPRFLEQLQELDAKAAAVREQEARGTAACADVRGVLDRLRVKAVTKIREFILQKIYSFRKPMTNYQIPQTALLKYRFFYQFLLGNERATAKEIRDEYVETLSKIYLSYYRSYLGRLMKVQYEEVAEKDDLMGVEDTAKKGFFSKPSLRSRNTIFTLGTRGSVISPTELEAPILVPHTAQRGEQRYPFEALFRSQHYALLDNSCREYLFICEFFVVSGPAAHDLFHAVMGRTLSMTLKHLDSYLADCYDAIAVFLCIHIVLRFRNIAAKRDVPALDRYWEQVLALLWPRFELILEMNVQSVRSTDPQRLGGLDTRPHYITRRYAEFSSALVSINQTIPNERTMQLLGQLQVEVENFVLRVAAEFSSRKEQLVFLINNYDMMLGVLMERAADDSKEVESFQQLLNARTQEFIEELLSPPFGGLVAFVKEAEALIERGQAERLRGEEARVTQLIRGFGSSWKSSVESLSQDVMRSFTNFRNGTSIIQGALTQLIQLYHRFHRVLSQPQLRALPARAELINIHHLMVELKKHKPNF
Chain of UniProt P13010 (P13010 whole entry, looked up): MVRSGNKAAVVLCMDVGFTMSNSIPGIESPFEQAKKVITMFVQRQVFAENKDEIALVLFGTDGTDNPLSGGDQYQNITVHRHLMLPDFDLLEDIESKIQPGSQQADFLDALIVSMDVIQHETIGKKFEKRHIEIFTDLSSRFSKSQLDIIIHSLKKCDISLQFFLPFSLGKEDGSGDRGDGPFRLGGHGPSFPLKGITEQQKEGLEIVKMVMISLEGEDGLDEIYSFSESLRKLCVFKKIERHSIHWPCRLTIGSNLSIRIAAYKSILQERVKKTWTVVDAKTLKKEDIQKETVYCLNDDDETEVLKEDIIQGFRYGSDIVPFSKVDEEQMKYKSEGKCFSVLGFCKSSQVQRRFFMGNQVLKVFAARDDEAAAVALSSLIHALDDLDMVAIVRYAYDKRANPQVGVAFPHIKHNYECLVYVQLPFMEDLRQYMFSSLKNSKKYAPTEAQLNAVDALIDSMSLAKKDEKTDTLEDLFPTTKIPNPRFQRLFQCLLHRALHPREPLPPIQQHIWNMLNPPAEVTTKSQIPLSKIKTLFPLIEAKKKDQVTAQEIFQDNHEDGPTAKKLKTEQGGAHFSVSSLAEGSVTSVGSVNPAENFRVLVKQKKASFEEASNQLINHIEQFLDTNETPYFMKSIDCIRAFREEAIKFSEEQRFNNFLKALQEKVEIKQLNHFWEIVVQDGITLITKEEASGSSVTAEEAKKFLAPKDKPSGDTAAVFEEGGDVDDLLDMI
Chain of UniProt O95857 (O95857 whole entry, looked up): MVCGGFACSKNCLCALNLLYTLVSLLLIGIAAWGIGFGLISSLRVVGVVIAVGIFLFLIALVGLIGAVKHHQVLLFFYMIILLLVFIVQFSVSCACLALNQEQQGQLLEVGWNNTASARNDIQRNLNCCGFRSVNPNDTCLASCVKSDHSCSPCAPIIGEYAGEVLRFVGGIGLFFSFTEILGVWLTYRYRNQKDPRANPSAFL
Chain of UniProt Q99986 (Q99986 whole entry, looked up): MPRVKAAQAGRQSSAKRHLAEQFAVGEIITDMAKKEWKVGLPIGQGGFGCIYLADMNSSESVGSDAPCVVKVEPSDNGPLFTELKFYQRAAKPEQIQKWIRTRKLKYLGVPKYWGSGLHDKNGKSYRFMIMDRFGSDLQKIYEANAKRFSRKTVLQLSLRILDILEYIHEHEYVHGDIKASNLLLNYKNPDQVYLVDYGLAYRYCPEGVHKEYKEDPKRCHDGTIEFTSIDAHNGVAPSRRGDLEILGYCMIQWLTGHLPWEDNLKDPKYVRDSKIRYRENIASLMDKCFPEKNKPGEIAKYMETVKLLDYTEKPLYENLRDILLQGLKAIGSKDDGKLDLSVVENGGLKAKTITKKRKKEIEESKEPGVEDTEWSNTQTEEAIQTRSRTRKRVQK
Chain of UniProt Q9P0T7 (Q9P0T7 whole entry, looked up): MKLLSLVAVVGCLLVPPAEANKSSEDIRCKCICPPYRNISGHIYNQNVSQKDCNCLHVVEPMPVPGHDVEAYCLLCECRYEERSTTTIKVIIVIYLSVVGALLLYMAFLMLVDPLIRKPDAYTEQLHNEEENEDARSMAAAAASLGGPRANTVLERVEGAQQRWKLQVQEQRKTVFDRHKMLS

Compound in the first assay: C1=CC=C(C=C1)[C@H](COC2=CC3=C(C=C2)NC(=O)N3)NC(=O)C4=CC=CN(C4=O)CC5=CC(=C(C=C5)F)F
As to the kind of experiment: log2 fold change, soluble protein after heating vs DMSO (PISA); higher = thermal stabilisation; K562 cells, 10 uM, 30 min; active = over 0.2 and 3.5 SD of the protein, either way, in both replicates (recomputed). The procedure, abridged:
(§1)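 Thermal stability values are relative to control samples and come from duplicates. They are expressed as log2 fold changes. For measurement, K562 cells (2×10^6 cells/mL) received 10 μM compound for 30 min, and aliquots were heated for 3 min over 48°C-58°C, pooled, and extracted at 4°C in PBS with 0.5% NP-40. Soluble protein, the supernatant after 21,000xg for 90 min, was quantified by TMTpro 16plex LC-MS/MS with equalised channel sums.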
With TSPAN13 (UniProt O95857), the log2 fold change is -0.195 (inactive).
The same measure, in the same setting: the figure for WASHC3 (UniProt Q9Y3C0) is 0.015 (inactive).
Turning to TMEM9 (UniProt Q9P0T7), the log2 fold change was 0.008 (inactive).
Same read-out and setting: the figure for TMEM219 (UniProt Q86XT9) is 0.066 (inactive).
On the same count and under the same terms, as for TRMT10A (UniProt Q8TBZ6), the figure is -0.038 (inactive); as for WDR41 (UniProt Q9HAD4), -0.045 (inactive).
On the same count and under the same terms, as for USP48 isoform 8 (UniProt Q86UV5), the figure is -0.073 (inactive).
As to TMEM208 (UniProt Q9BTX3), the log2 fold change is -0.101 (inactive).
On the same count and under the same terms, the figure for XRCC5 (UniProt P13010) is -0.136 (inactive).
The same measure, in the same setting: the figure for WASHC2C, A0A096LPC5 is 0.015 (inactive).
For the target VPS52 (UniProt Q8N1B4), the log2 fold change is 0.068 (inactive).
For WDR18 (UniProt Q9BV38), the log2 fold change was 0 (inactive).
As to VRK1 (UniProt Q99986), the log2 fold change is -0.13 (inactive).

Compound in another assay: CC1=C(SC2=C1C(=N[C@H](C3=NN=C(N32)C)CC(=O)N)C4=CC=C(C=C4)Cl)C
Described as above. The procedure, abridged: as §1
Take VPS33B (UniProt Q9H267): the log2 fold change is 0.021 (inactive).
As to USP24 (UniProt Q9UPU5), the log2 fold change is 0.02 (inactive).
With UBIAD1 (UniProt Q9Y5Z9), the log2 fold change is 0.029 (inactive).
The same measure, in the same setting: the figure for TMEM9B (UniProt Q9NQ34) is 0.074 (inactive).
Same read-out and setting: the figure for TRIM4 (UniProt Q9C037) is -0.014 (inactive).
Same read-out and setting: as for WDR75 (UniProt Q8IWA0), the figure is -0.24 (inactive); as for TTI1 (UniProt O43156), 0.136 (inactive).
With VTA1 (UniProt Q9NP79), the log2 fold change was 0.062 (inactive).
On the same count and under the same terms, the figure for VPS51 (UniProt Q9UID3) is 0.026 (inactive).
As for TRAPPC11 (UniProt Q7Z392), the log2 fold change is 0.117 (inactive).
Same read-out and setting: the figure for UBE2S (UniProt Q16763) is 0.053 (inactive).
On the same count and under the same terms, as for UCHL5 (UniProt Q9Y5K5), the figure is 0.004 (inactive); as for WDR43 (UniProt Q15061), 0.027 (inactive).
Same read-out and setting: as for TMEM63B (UniProt Q5T3F8), the figure is -0.005 (inactive).
UBXN10 (UniProt Q96LJ8): the log2 fold change was 0.014 (inactive).
On the same count and under the same terms, as for UHRF1BP1L (UniProt A0JNW5), the figure is 0.099 (inactive); as for WDCP (UniProt Q9H6R7), 0 (inactive); as for UNC119B (UniProt A6NIH7), -0.013 (inactive).
Same read-out and setting: the figure for XRCC6 (UniProt P12956) is 0.044 (inactive).
Consider XPO5 (UniProt Q9HAV4), for which the log2 fold change was 0.042 (inactive).
The same measure, in the same setting: as for UBAP2L isoform 5 (UniProt Q14157), the figure is 0.036 (inactive); as for TMEM70 (UniProt Q9BUB7), 0.065 (inactive); as for WASHC2A (UniProt Q641Q2), -0.041 (inactive).
Consider TSPAN13 (UniProt O95857), for which the log2 fold change is 0.023 (inactive).
Same read-out and setting: as for WASHC3 (UniProt Q9Y3C0), the figure is -0.022 (inactive); as for TMEM9 (UniProt Q9P0T7), 0.02 (inactive); as for TMEM219 (UniProt Q86XT9), -0.023 (inactive).
Consider TRMT10A (UniProt Q8TBZ6), for which the log2 fold change is 0.028 (inactive).
In the case of WDR41 (UniProt Q9HAD4), the log2 fold change was -0.08 (inactive).
Still for that read-out and setting: the figure for USP48 isoform 8 (UniProt Q86UV5) is 0.106 (inactive); for TMEM208 (UniProt Q9BTX3) it is 0.02 (inactive); for XRCC5 (UniProt P13010) it is -0.019 (inactive).
Same read-out and setting: as for WASHC2C, A0A096LPC5, the figure is 0.012 (inactive).
On the same count and under the same terms, as for VPS52 (UniProt Q8N1B4), the figure is 0.036 (inactive).
With WDR18 (UniProt Q9BV38), the log2 fold change is 0.011 (inactive).
On the same count and under the same terms, as for VRK1 (UniProt Q99986), the figure is 0.02 (inactive).

Compound in another assay: CC1=C2C(=CC=C1)N=C(N(C2=O)C3=CC=CC=C3C)CN4C=NC5=C(N=CN=C54)N
The description is as above. The procedure, abridged:
as §1
On to VPS33B (UniProt Q9H267), for which the log2 fold change is 0.03 (inactive).
Same read-out and setting: the figure for USP24 (UniProt Q9UPU5) is 0.105 (inactive); for UBIAD1 (UniProt Q9Y5Z9) it is 0.068 (inactive); for TMEM9B (UniProt Q9NQ34) it is 0.093 (inactive).
On the same count and under the same terms, as for TRIM4 (UniProt Q9C037), the figure is 0.254 (inactive).
Still for that read-out and setting: the figure for WDR75 (UniProt Q8IWA0) is 0.002 (inactive); for TTI1 (UniProt O43156) it is 0.022 (inactive); for VTA1 (UniProt Q9NP79) it is 0.104 (inactive).
As for VPS51 (UniProt Q9UID3), the log2 fold change is 0.047 (inactive).
Still for that read-out and setting: the figure for TRAPPC11 (UniProt Q7Z392) is 0.077 (inactive); for UBE2S (UniProt Q16763) it is 0.106 (inactive); for UCHL5 (UniProt Q9Y5K5) it is 0.043 (inactive).
Take WDR43 (UniProt Q15061): the log2 fold change is 0.009 (inactive).
Still for that read-out and setting: the figure for TMEM63B (UniProt Q5T3F8) is -0.099 (inactive); for UBXN10 (UniProt Q96LJ8) it is 0.024 (inactive).
For UHRF1BP1L (UniProt A0JNW5), the log2 fold change was 0.05 (inactive).
Still for that read-out and setting: as for WDCP (UniProt Q9H6R7), the figure is -0.015 (inactive).
Still for that read-out and setting: as for UNC119B (UniProt A6NIH7), the figure is 0.094 (inactive); as for XRCC6 (UniProt P12956), 0.114 (inactive).
On to XPO5 (UniProt Q9HAV4), for which the log2 fold change is 0.02 (inactive).
Regarding UBAP2L isoform 5 (UniProt Q14157), the log2 fold change was 0 (inactive).
Take TMEM70 (UniProt Q9BUB7): the log2 fold change is 0.057 (inactive).
On the same count and under the same terms, as for WASHC2A (UniProt Q641Q2), the figure is -0.017 (inactive).
In the case of TSPAN13 (UniProt O95857), the log2 fold change was 0.639 (active).
On the same count and under the same terms, as for WASHC3 (UniProt Q9Y3C0), the figure is 0.045 (inactive).
TMEM9 (UniProt Q9P0T7): the log2 fold change is -0.002 (inactive).
Take TMEM219 (UniProt Q86XT9): the log2 fold change is -0.172 (inactive).
Consider TRMT10A (UniProt Q8TBZ6), for which the log2 fold change is 0.006 (inactive).
Consider WDR41 (UniProt Q9HAD4), for which the log2 fold change is -0.033 (inactive).
On the same count and under the same terms, the figure for USP48 isoform 8 (UniProt Q86UV5) is 0.191 (inactive); for TMEM208 (UniProt Q9BTX3) it is 0.088 (inactive).
The same measure, in the same setting: as for XRCC5 (UniProt P13010), the figure is 0.095 (inactive).
Same read-out and setting: as for WASHC2C, A0A096LPC5, the figure is 0.008 (inactive).
Turning to VPS52 (UniProt Q8N1B4), the log2 fold change was 0.137 (inactive).
The same measure, in the same setting: the figure for WDR18 (UniProt Q9BV38) is -0.019 (inactive); for VRK1 (UniProt Q99986) it is 0.178 (inactive).

Source of the values: the supplement of paper PMC10849652.
